Measured values reported in PubChem BioAssay AID588342 (National Center for Advancing Translational Sciences (NCATS), 2011).
About 25,000 (6.9%) of roughly 360,000 compounds were called active. About 9% were inconclusive and are not listed. Calls come from the whole dose curve; as a rule, active = well fitted inhibition curve with a large enough effect; inconclusive = small, poorly fitted or top-dose-only effect; inactive = flat fitted curve, though single readings scatter. The sample as a whole holds a higher share of actives than the screen did.

molecular target: Luciferin 4-monooxygenase (Photinus pyralis) (UniProt P08659); test: qHTS profiling assay for firefly luciferase inhibitor/activator using purifed enzyme and Km concentrations of substrates (counterscreen for miR-21 project); settings: purified FLuc, luminescence inhibition; series mostly up to 57.5 µM; activity change, negative = inhibition: at the top concentration; note: nearly all actives have a fitted effect of over 55% in size;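 for activity change, negative = inhibition: plate controls were vehicle for no effect and reference inhibitor for full effect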
Source text: MLPCN Grant: 1 R21 NS059478-01 (miR-21 grant) Assay Provider: NCGC NCGC Assay Overview: Firefly (Photinus pyralis) luciferase is one of the most commonly used transcriptional reporters for a number of reasons. It is considered one of the more dynamically responsive reporters -that is, responsive to changes in reporter transcription - as it requires no post-translational modifications and is enzymatically active directly after protein synthesis (Wood, 1998). Additionally, the half-life of the luciferase protein is short relative to other reporter-gene products (Wood, 1995). Whereas reporters with long half-lives potentially allow for increased signal due to accumulation of reporter-gene product, once accumulated in the cell, dynamic changes in reporter-gene expression may be difficult to detect(Fan and Wood, 2007; Almond et al., 2004). It has been shown that wild-type P. pyralis luciferase has a half-life of approximately […] hours in mammalian cells (Thompson et al., 1991). Firefly luciferase reporter-gene assays are also generally considered one of the most sensitive assay types (Wood, 1995; Wood, 1998). Although light produced in a bioluminescence reaction is of lower intensity than that produced during fluorescence emission, this is offset by little to no background light inherent to luminescent assays. Thus the luciferase reporter can be expressed at much lower levels than fluorescent proteins while still providing robust signal. # However, it was initially observed, in 1991, by Thompson et al., that compounds that resemble the substrates of firefly luciferase (FLuc) can act as competitive inhibitors of the enzyme, and that these compounds, upon interaction with luciferase in the cell, can actually stabilize the protein and increase its half-life. Accumulated intracellular FLuc protein can be measured as an increase in luminescence signal, upon addition of detection reagents (which contain high concentrations of FLuc substrates) commonly used in high-throughput screening. In cell-based reporter gene assays that use FLuc as the reporter gene to quantitate the potential influence of a given compound against the target biology, this apparent increase in luminescence can mistakenly be interpreted as identification of a compound that is active against the target of interest. This is the case for the miR-21 FLuc reporter gene assay used to identify inhibitors of the miR-21 pathway (PubChem AID 2289) - compounds of interest will inhibit miR-21 biogenesis/expression or activity, and are identified by causing an increase in luminescence, due to increased FLuc translation. However, FLuc inhibitory compounds that stabilize the FLuc protein will give an identical read-out, making it difficult to distinguish compounds that are active against the target from those active against FLuc. Previous profiling work to determine the prevalence of compounds that affect FLuc enzymatic activity (PubChem AID 411) identified that ~3% of the MLSMR library (then at ~72K) inhibited FLuc. […] Since the MLSMR had grown to ~350K compounds, and since it was expected that a significant percentage of compounds found active in the miR-21 FLuc assay would be FLuc inhibitors, the library was screened for activity against FLuc using a biochemical assay of purified FLuc and KM concentrations of FLuc substrates (D-luciferin and ATP).
NCGC Assay Protocol Summary: Reagents: 50mM Tris acetate, pH 7.5; 10mM Mg acetate; 10uM D-luciferin (Sigma #L9504); 10uM ATP; 0.01% Tween-20; 0.05% BSA; 10nM P. pyralis luciferase (Sigma #L9506) Control compounds used were two known firefly luciferase inhibitors (compounds (2) and (5) in Auld et al., 2010), and DMSO. […]

Luciferin 4-monooxygenase (Photinus pyralis), sequence (P08659 whole entry, looked up): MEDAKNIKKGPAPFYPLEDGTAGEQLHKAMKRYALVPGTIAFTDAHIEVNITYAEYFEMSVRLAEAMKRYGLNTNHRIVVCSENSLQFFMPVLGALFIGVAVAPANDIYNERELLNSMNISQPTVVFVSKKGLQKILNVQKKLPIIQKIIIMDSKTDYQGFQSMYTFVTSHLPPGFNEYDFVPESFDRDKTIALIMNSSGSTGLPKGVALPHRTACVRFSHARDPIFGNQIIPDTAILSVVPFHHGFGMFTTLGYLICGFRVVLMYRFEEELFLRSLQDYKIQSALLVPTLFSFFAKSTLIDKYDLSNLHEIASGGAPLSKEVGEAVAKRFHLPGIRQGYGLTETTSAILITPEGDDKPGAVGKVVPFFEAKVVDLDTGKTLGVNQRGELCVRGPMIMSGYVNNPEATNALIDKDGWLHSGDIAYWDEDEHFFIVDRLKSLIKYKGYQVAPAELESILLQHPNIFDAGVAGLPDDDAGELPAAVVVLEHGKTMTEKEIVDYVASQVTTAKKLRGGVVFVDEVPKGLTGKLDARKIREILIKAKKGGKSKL

Row | Structure (SMILES) | activity change, negative = inhibition | Potency
1 | O=C(/C=C/c1ccc(Cl)cc1)N1CCN(c2ccccc2[N+](=O)[O-])CC1 | 2.35% (inactive) | –
2 | COc1ccc(/C=C2\N=C3CCCN3C2=O)cc1 | – | 15.1 µM (active)
3 | COCCN1C(=O)C(=O)/C(=C(/O)c2ccc(S(=O)(=O)N3CCOCC3)cc2)C1c1ccc(O)c(OC)c1 (stereo unspecified) | 3.35% (inactive) | –
4 | Cc1ccc(C(=O)N/N=C/c2sc(=O)n(Cc3cccc(C(=O)O)c3)c2Cl)cc1 | – | 16.9 µM (active)
5 | COc1ccc(C2=NN(c3nc4ccccc4s3)C(=O)C2)cc1 | – | 9.53 µM (active)
6 | CCS(=O)(=O)c1ncc(N(Cc2ccc(F)cc2)Cc2ccco2)c(C(=O)Nc2cc(C)ccc2C)n1 | 0.246% (inactive) | –
7 | CCOC(=O)N1CCC(NC(=O)c2cnn(-c3cccc(C)c3)c2C2CCN(C(=O)OC(C)(C)C)CC2)CC1 | 1.48% (inactive) | –
8 | O=C(NCc1cn2ccsc2n1)Nc1cccc(Cl)c1 | -16.5% (inactive) | –
9 | CCC1=Nc2cc(C(=O)NCC(C)c3ccccc3)ccc2Sc2ccc(C)cc21 (stereo unspecified) | -8.78% (inactive) | –
10 | COc1cc(NC(=O)c2cc(C3CC3)nc3c2c(C)nn3-c2ccccc2)cc(OC)c1 | -10.6% (inactive) | –
11 | Cc1ccccc1C(=O)N1CCN(c2ccc(NC(=O)c3cccs3)cc2)CC1 | -1.16% (inactive) | –
12 | Cc1cccc(C)c1NC(=O)CNC(=O)c1ccc2c(c1)OCCO2 | -2.86% (inactive) | –
13 | COc1ccc(NC(=S)N2N=CCC2c2ccccc2)cc1 (stereo unspecified) | – | 4.78 µM (active)
14 | CCCOc1cccc(C(=O)Nc2ccccc2C(=O)N2CCN(C)CC2)c1 | -1.36% (inactive) | –
15 | O=C(CN1C(=O)/C(=C\c2ccccc2F)SC1=S)Nc1nc2ccccc2s1 | -14.1% (inactive) | –
16 | O=C(NCc1ccco1)C(=O)c1cn(CC(=O)N2CCCCCC2)c2ccccc12 | -6.85% (inactive) | –
17 | Cc1nnsc1C(=O)Nc1cccc(Cl)c1C | -3.55% (inactive) | –
18 | O=C(Nc1nnc(S(=O)(=O)N2CCCc3ccccc32)s1)c1cccc(F)c1 | -1.73% (inactive) | –
19 | Cc1ccc(C)c(NC(=O)Cn2ccn(-c3ccc(F)cc3)c(=O)c2=O)c1 | 4.99% (inactive) | –
20 | CCCCCn1c(CCNC(=O)c2ccc(F)cc2)nc2ccccc21 | -3.86% (inactive) | –
21 | CCOc1ccc(S(=O)(=O)NCCC(=O)NCC2CCCO2)cc1 (stereo unspecified) | 2.24% (inactive) | –
22 | CCOC(=O)c1ccc(NC(=O)c2nc[nH]c2C(=O)N[C@@H](CCCCNC(=O)OC(C)(C)C)C(=O)OC(C)(C)C)cc1 | 0.515% (inactive) | –
23 | Cc1oc2ccc(O)c(CN3CCCCC3)c2c1C(=O)Nc1cccc(C(F)(F)F)c1 | -0.279% (inactive) | –
24 | Cc1cccc(C)c1NC(=O)COC(=O)c1c(C)nn(-c2ccccc2)c1C | -19% (inactive) | –
25 | COc1ccc(-n2ncc3c(N4CCCc5ccccc54)ncnc32)cc1 | – | 1.35 µM (active)
26 | COc1cc2[nH]c(=O)n(Cc3ccc(C(=O)NCc4ccc(C)cc4)cc3)c(=O)c2cc1OC | 1.8% (inactive) | –

Row | Structure (SMILES) | activity change, negative = inhibition | Potency
27 | Cc1c(NC(=O)Cc2ccccc2)cccc1-c1nc2cccnc2s1 | 1.87% (inactive) | –
28 | Cc1ccc(O)c(NC(=O)CCS(=O)(=O)c2nc(-c3ccc4c(c3)OCO4)cc(C(F)(F)F)n2)c1 | 1.61% (inactive) | –
29 | Cc1cccc(N=Nc2c(C)[nH]n(-c3ccccc3)c2=O)c1 | – | 19 µM (active)
30 | CN(C)c1ccc(/C=N/NC(=O)C(O)c2ccc(Br)cc2)cc1 (stereo unspecified) | -17.4% (inactive) | –
31 | CCC(=O)Nc1nc(OC)cc(OC)n1 | 3.41% (inactive) | –
32 | Cn1cccc1/C=N/NC(=O)CNc1cccc2ccccc12 | -17% (inactive) | –
33 | O=C(N/N=C/c1c[nH]c2ccccc12)c1cc2ccccc2o1 | – | 13.5 µM (active)
34 | CC(OC(=O)c1ccc(NS(=O)(=O)c2ccc3[nH]c(=O)[nH]c3c2)cc1)C(=O)Nc1cccc(Cl)c1Cl (stereo unspecified) | 2.36% (inactive) | –
35 | Cc1cc(C(=O)COC(=O)CNC(=O)c2ccc(F)cc2)c(C)n1Cc1ccco1 | – | 6.75 µM (active)
36 | Cc1cccc(C(=O)N2CCc3c([nH]c4ccccc34)C2CC(C)C)n1 (stereo unspecified) | – | 16.9 µM (active)
37 | O=C(NCCCO)C(=O)Nc1c2c(nn1-c1ccc(F)cc1)CSC2 | -11.4% (inactive) | –
38 | Cc1cc(OCC(=O)NCC2(N(C)C)CCCCC2)cc(C)c1Cl | -0.865% (inactive) | –
39 | Cc1onc(C(=O)NN)c1-c1csc(COc2ccccc2)n1 | -4.18% (inactive) | –
40 | CCOc1cc(/C=C2\SC(N3CCCC(C)C3)=NC2=O)ccc1O (stereo unspecified) | – | 9.53 µM (active)
41 | Cc1csc(NC(=O)C2CCN(S(=O)(=O)c3ccccc3)CC2)n1 | -1.2% (inactive) | –
42 | Cc1ccc(-c2noc(CC(c3ccccc3)c3ccccc3)n2)cc1 | 10.8% (inactive) | –
43 | CCc1ccc(C2CC(=O)c3c([nH]c(C(=O)OCc4ccc(C)cc4)c3C)C2)cc1 (stereo unspecified) | 0.719% (inactive) | –
44 | O=c1[nH]c(CCl)nc2cc(-c3ccc(Cl)cc3)sc12 | – | 0.107 µM (active)
45 | Cc1ccc(C(=O)Nc2nnc(C3=COCCO3)o2)cc1C | -6.57% (inactive) | –
46 | Cc1cc(NC(=O)c2ccc(-c3ccc(Cl)cc3)o2)cc(-c2nc3ncccc3o2)c1O | 3.37% (inactive) | –
47 | Cc1cc(C(=O)N2CCN(c3ccccn3)CC2)c(C)o1 | 3.1% [at 2.3 µM] (inactive) | –
48 | Cc1ccc(S(=O)(=O)NCC(=O)Nc2ccc3c(c2)OCCO3)cc1 | -1.09% (inactive) | –
49 | CCc1ccc(-c2cc3c(=O)n(CC(=O)NCCCN4CCN(Cc5ccccc5)CC4)nc(C)n3n2)cc1 | – | 8.49 µM (active)
50 | COc1cccc(C(=O)NCc2ccc3c(c2)CCN3C(=O)c2ccncc2)c1 | 1.74% (inactive) | –
51 | C/C(=N\OC(=O)c1ccccc1)c1c(C)nc2cc(C)ccn12 | -9.53% (inactive) | –
